Experimental data as given in PubChem BioAssay (NCI).
Compounds without any hit were thinned out: in the full panel of roughly 83,000, 20% have a hit.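 Note: values are percent growth. 100 is the growth of untreated cells, values between 100 and 0 indicate rising inhibition; between -100 and 0 indicates cell death.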 A number with no mark means an inactive call. Calls of active or inactive are those of the source. The calls were made as follows: active = growth percent below 10; inactive = the rest.

Experiments:
Experiment in all cases: NCI-60 one-dose screen, 48 h (100 = growth as untreated, 0 = no growth, -100 = all killed)
Conditions in all cases: 10 µM unless noted
HCT-15 colon = system: HCT-15 colon
HT29 colon = system: HT29 colon
SNB-19 CNS = system: SNB-19 CNS
U251 CNS = system: U251 CNS
PC-3 prostate = system: PC-3 prostate
SK-MEL-5 melanoma = system: SK-MEL-5 melanoma
UACC-62 melanoma = system: UACC-62 melanoma
LOX IMVI melanoma = system: LOX IMVI melanoma
SK-MEL-28 melanoma = system: SK-MEL-28 melanoma

| Compound | growth (HCT-15 colon) | growth (HT29 colon) | growth (SNB-19 CNS) [%] | growth (U251 CNS) | growth (PC-3 prostate) [%] | growth (SK-MEL-5 melanoma) | growth (UACC-62 melanoma) | growth (LOX IMVI melanoma) | growth (SK-MEL-28 melanoma) |
| --- | --- | --- | --- | --- | --- | --- | --- | --- | --- |
| O=C1O[C@@H](c2ccccc2Cl)[C@@H]2c3cc4c(cc3CCN12)OCO4 | 101% | 86.4% | 99.4 | 86% | 87.7 | 96.6% | 78.7% | 99.5% | 118% |
| O=C1CCCCN1c1ccc(C2=NCCCN2)cc1 | 101% | 87.6% | 89.2 | 79.3% | 79.9 | 97.5% | 90.3% | 87.7% | 91.4% |
| CCn1cc(Cc2cc(C(=O)Nc3cc4cc(OC)c(OC)cc4c(C)n3)ccc2Cl)cn1 | 19.3% | 2.56% (active) | 44.7 | 48.3% | 29.2 | 13.3% | 43.8% | 5.28% (active) | 35% |
| C=CN(C(=O)N1CCN(c2cc3c(cc2F)c(=O)c(C(=O)O)cn3C2CC2)CC1)c1nc(-c2ccc(Cl)cc2)cs1 | 24.6% | 40.2% | 59.5 | 23.6% | 40.3 | 81.9% | 60.3% | 28.6% | 62% |
| COc1cc2ncnc(Nc3ccc(S(=O)(=O)Nc4nccs4)cc3)c2cc1OCCCN1CCCC1 | 101% | 107% | 103 | 101% | 100 | 105% | 97.2% | 98.9% | 109% |
| C/C(=C(\c1ccc(OCCN2CCCCCC2)cc1)c1ccc(OC(=O)c2ccccc2)cc1)c1ccc(Cl)cc1 | 7.21% (active) | 1.67% (active) | 57.9 | 29.8% | 33.8 | 55.6% | 28.4% | -38.9% (active) | 51.7% |
| CCN(CC)CCCC(Cc1ccccc1)Nc1c2ccc(Cl)cc2nc2ccc(OC)cc12 (configuration not stated) | 2.58% (active) | 16.3% | 34.7 | 9.64% (active) | 44.8 | -93.6% (active) | -61.2% (active) | -67.8% (active) | -79.3% (active) |
| C=C(C)[C@@H]1CC[C@]2(C(=O)N3CCNCC3)CC[C@]3(C)[C@H](CC[C@@H]4[C@@](C)(CCC(=O)N5CCNCC5)[C@H](C(=C)C)CC[C@]43C)[C@@H]12 | 30.8% | 26.1% | 99 | 7.62% (active) | 57.7 | 89.7% | 104% | 44.4% | 96.7% |
| CCN(CC)CCn1c2ccc(OC)cc2c2sc3cc(O)ccc3c(=O)c21 | 18.7% | 15.1% | 25.8 | 27.4% | 32 | 76.1% | 54.8% | -30.4% (active) | 68.8% |
| O=S(=O)(Nc1cc(Sc2nc3ccccc3s2)c(O)c2ccccc12)c1ccc2ccccc2c1 | 97.5% | 115% | 106 | 86.6% | 77.3 | 74.5% | 99.1% | 60.1% | 116% |
| O=C(O)c1cn(C2CC2)c2cc(N3CCN(C(=O)N4CCOCC4)CC3)c(F)cc2c1=O | 103% | 102% | 105 | 103% | 91.9 | 99.4% | 97.3% | 87.1% | 104% |
| COCCn1cc(-c2csc(-c3c[nH]c4ccc(F)cc34)n2)c2cccnc21 | 14.7% | 11.8% | 58.1 | 32.5% | 22.5 | 1.53% (active) | 42.5% | 21.8% | 46.6% |
| COc1ccc(-c2cc(C(=O)N3N=C(c4ccc(N)cc4)CC3c3ccc(Cl)cc3)c3ccccc3n2)cc1 (configuration not stated) | 21.4% | -11.7% (active) | 48.3 | 15.2% | 26.1 | 25.9% | 38.3% | 33% | 63.4% |
